Data on 40 compounds can be found in PubChem BioAssay (Tox21).

Activity calls are given as the source filed them. Calls follow the shape of the dose curve; as a rule, active = well fitted curve in the direction sought with a large enough effect in the repeat runs; inconclusive = weak or mixed curves; inactive = flat fitted curve, though single readings scatter.
% is scaled to controls: 0 for no effect and ±100 for the full control effect.

A short description of this experiment: qHTS assay to test for compound auto fluorescence at 590 nm (red) in HEK293 cell free culture (AID 720683). The following applies: cell-free medium autofluorescence, Ex540/Em590 red; series mostly up to 91.3 µM; fluorescence, % of fluorescent control: at the top concentration. An excerpt: U.S. Tox21 Program National Center for Advancing Translational Sciences [NCATS] NIH Chemical Genomics Center [NCGC] U.S. Environmental Protection Agency [EPA] National Institutes of Environmental Health Sciences [NIEHS] National Toxicology Program [NTP] U.S. Food and Drug Administration [FDA] Tox21 Assay Overview: Compound auto fluorescence often interferes with screening of the compound library against various biological targets and signaling pathways. Some of these compounds may have fluorophoric properties. Such properties may interfere with the assay outputs resulting in false positives and/or negatives. To decrease such complications and ensure the compound activities are relevant in terms of biological response, the Tox21 10K compound library was screened for auto fluorescence. From the fluorophores used as reporter signals in our screening assays, the auto fluorescence equivalencies of compounds against three fluorophores have been evaluated: Triamterene, Fluorescein and Rose Bengal sodium for blue, green and red fluorescence, respectively. The fluorescence intensities were measured using Excitation/Emission wavelengths at 405/460nm, 485/535nm and 540/590nm for blue, green and red labels, respectively. This assay includes the red fluorescence data.
Tox21 Assay Protocol Summary: 5 uL of culture medium (DMEM containing 10% FBS) per well was dispensed into black wall/clear bottom 1536-well plates using a Multidrop Combi Dispenser (ThermoFisher Scientific, Waltham, MA). After 23 nL compound or DMSO vehicle was transferred into assay plate by a pintool work station (Kalypsys, San Diego, CA), fluorescence intensities in the assay plates were measured by an Envision (PerkinElmer, Shelton, CT) plate reader using three labels for measuring blue, green and red fluorescence at […] 460, 535 and 590nm respectively.
In the case of `O=C(O)c1ccccc1Nc1cc(Cl)ccc1C(=O)O`, the “fluorescence, % of fluorescent control” value was 0.352% [at 46 µM] (inactive). For `CCN(O)CC`, the “fluorescence, % of fluorescent control” value is 0.049% (inactive).

In the case of `CCCCCCCCCC#N`, the “fluorescence, % of fluorescent control” value is 0.0256% (inactive). Turning to `CN1C(=O)CC(c2ccccc2)C1=O` (stereo not given), the “fluorescence, % of fluorescent control” value is 0.419% [at 46 µM] (inactive). Under `O=C(O)[C@@H]1CSCN1` stands 0.295% [at 46 µM] (inactive).

As for `NC(Cc1ccc(F)cc1)C(=O)O` (stereo not given), the fluorescence, % of fluorescent control was 0.0018% [at 3.72 µM] (inactive). In the case of `O=C(O)c1cccc(Cl)c1Cl` it was 0.0142% (inactive); in that of `Cc1c(N)cccc1N`, -0.18% [at 95.7 µM] (inactive). For `CS(=O)(=O)c1ccc([C@@H](O)[C@@H](CF)NC(=O)C(Cl)Cl)cc1`, the fluorescence, % of fluorescent control was -0.0638% [at 18.6 µM] (inactive). `CC(C)(C)C1CCCCC1=O` (stereo not given): the “fluorescence, % of fluorescent control” value was 0.0662% (inactive). In the case of `C=CCCC=C` it was -0.0061% [at 95.7 µM] (inactive). Regarding `CN(CCCN1c2ccccc2CCc2ccccc21)CC(=O)c1ccc(Cl)cc1`, the “fluorescence, % of fluorescent control” value was 0.269% [at 46 µM] (inactive). With `CCOC(=O)C(Br)c1ccccc1` (stereo not given), the “fluorescence, % of fluorescent control” value was -0.275% (inactive).

In the case of `CC/C=C\CCOC(=O)C(C)C`, the “fluorescence, % of fluorescent control” value was -0.059% (inactive). Under `Cc1cc2nc(N)sc2cc1C` stands 0.0141% (inactive). In the case of `CC(C)=CCC[C@](C)(O)[C@@H]1CC=C(C)CC1` it was 0.191% (inactive); in that of `COC(=O)N[C@H](C(=O)N[C@@H](Cc1ccccc1)[C@@H](O)CN(Cc1ccc(-c2ccccn2)cc1)NC(=O)[C@@H](NC(=O)OC)C(C)(C)C)C(C)(C)C`, 0.185% [at 46 µM] (inactive). For the compound `CN(CC1(C)CCCO1)S(=O)(=O)c1ccc(Cl)c(S(N)(=O)=O)c1` (stereo not given), the “fluorescence, % of fluorescent control” value is 0.0457% [at 46 µM] (inactive).

`Cc1cccc(C)c1NC(=O)CN1CCCCCC1`: the “fluorescence, % of fluorescent control” value was 0.121% [at 46 µM] (inactive). Under `CCCCCCCOC(=O)CCC` stands -0.109% (inactive). Turning to `C1CCOC1`, the “fluorescence, % of fluorescent control” value was 0.0071% [at 95.7 µM] (inactive). Turning to `CCCCNC(=S)NCCCC`, the “fluorescence, % of fluorescent control” value was -0.109% (inactive). Turning to `CCOc1ccccc1N`, the “fluorescence, % of fluorescent control” value is -0.162% (inactive).

For `O=C1CCC(C2CCCCC2)CC1`, the “fluorescence, % of fluorescent control” value was -0.159% (inactive). In the case of `NNS(=O)(=O)c1ccc(Oc2ccc(S(=O)(=O)NN)cc2)cc1`, the “fluorescence, % of fluorescent control” value is 0.0519% (inactive). Consider `Cc1ccc(C)c(N)c1`, for which the “fluorescence, % of fluorescent control” value was -0.255% (inactive).

`O=C1CCCCCCCCCCC(=O)OCCO1`: the “fluorescence, % of fluorescent control” value was 0.133% (inactive). Take `Cc1ccsc1C(=CCCN1CCC[C@@H](C(=O)O)C1)c1sccc1C`: the “fluorescence, % of fluorescent control” value is -0.0338% [at 46 µM] (inactive). On to `CCN[C@H]1CN(CCCOC)S(=O)(=O)c2sc(S(N)(=O)=O)cc21`, for which the fluorescence, % of fluorescent control is -0.021% [at 18.6 µM] (inactive). As to `CC(C)c1ccccc1`, the “fluorescence, % of fluorescent control” value is 0.0165% [at 95.7 µM] (inactive).

Consider `CC1(C)O[C@@H]2C[C@H]3[C@@H]4CCC5=CC(=O)CC[C@]5(C)[C@@]4(F)[C@@H](O)C[C@]3(C)[C@]2(C(=O)CCl)O1`, for which the fluorescence, % of fluorescent control is -0.0463% [at 18.6 µM] (inactive). For the compound `CN(C)CCOc1ccccc1Cc1ccccc1`, the “fluorescence, % of fluorescent control” value is -0.0095% [at 46 µM] (inactive). Regarding `O=C(CC(=O)C(F)(F)F)c1ccccc1`, the “fluorescence, % of fluorescent control” value was 0.0029% [at 95.7 µM] (inactive). Regarding `CC1=C2[C@H](/C=C(\C)C(=O)O)CC[C@@H](C)[C@H]2CC1`, the “fluorescence, % of fluorescent control” value was -0.175% [at 95.7 µM] (inactive). For the compound `CCCCNc1ccc(C(=O)OCCN(CC)CC)cc1`, the “fluorescence, % of fluorescent control” value is -0.449% [at 46 µM] (inactive). With `CCOc1ccc(OCC)c(Cl)c1`, the “fluorescence, % of fluorescent control” value was 0.0344% (inactive). Consider `CCN(CC)C(=O)N(CC)CC`, for which the “fluorescence, % of fluorescent control” value is -0.229% (inactive).

Consider `CC(C)S`, for which the “fluorescence, % of fluorescent control” value was 0.014% [at 95.7 µM] (inactive).

On to `O=C(C(Cl)Cl)N1CCOC12CCCCC2`, for which the “fluorescence, % of fluorescent control” value was -0.37% (inactive).

Take `CC(CNC1CCCCC1)OC(=O)c1ccccc1` (stereo not given): the fluorescence, % of fluorescent control is -0.008% [at 18.6 µM] (inactive).
